Data on 15 molecules can be found in PubChem BioAssay.

A short description of test [1]: compounds binding Alexa647 anti-His antibody – biochemical, small-molecule microarray, 635 nm fluorescence, artefact control for SMM control protein annotation, primary screen (AID 1128).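 Note: score merges feature fluorescence with signal-to-noise for each printed compound spot.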 To be noted: higher = more signal.
Test [2] has as its system Human papillomavirus type 1a E7 protein (residues 1-88). The test can be described thus: HPV1a E7 small-molecule binders, primary screen, biochemical, small-molecule microarray, residues 1-88, 635 nm (AID 1129). To be noted: small-molecule microarray binding, fluorescence 635 nm; higher = more signal.
In test [3] the target is Focal adhesion kinase 1 (Homo sapiens) (UniProt Q05397). Nature of the test: PTK2 protein binding on printed compound slides – biochemical, small-molecule microarray, 635/667 nm fluorescence, BSA, DTT, primary screen (AID 1130).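 Note: composite of spot emission at 667 nm and signal to noise over triplicate slides.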 Particulars: 635 nm fluorescence, higher = more signal.
Test [4] has as its system Fibrinogen (Alexa647-labelled). The test can be described thus: Alexa647-fibrinogen binding to printed small molecules – biochemical, small-molecule microarray, 635/667 nm fluorescence, artefact control for SMM control-protein annotation, profiling panel (AID 1131).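 Note: z-score merges 667 nm fluorescence with per-spot signal-to-noise over triplicate slides.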 Particulars: fibrinogen-A647 binding fluorescence, higher = more signal.
Test [5] concerns the target Follistatin (Homo sapiens) (UniProt P19883). Nature of the test: FST protein binding to printed compounds – biochemical, small-molecule microarray, 635/667 nm fluorescence, primary screen (AID 1132). To be noted: 635 nm fluorescence, higher = more signal.
The target in test [6] is Fibroblast growth factor 2 (Homo sapiens) (UniProt P09038). Nature of the test: basic fibroblast growth factor binding to printed compounds – biochemical, small-molecule microarray, 635/667 nm fluorescence, primary screen (AID 1133). To be noted: FGF2, fluorescence 635/667, higher = more signal.
A short description of test [7]: JC-1 mitochondrial potential readout, lung cancer cells – cell-based, A549, JC-1 fluorescence, basal, 24 h, 100 nL, profiling panel (AID 1138).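 Note: A549 lung adenocarcinoma cells under basal conditions with no added stimulus; test concentration not given here.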 Particulars: higher = more signal.
In the next test the test system is Lefty1. The test can be described thus: Lefty1 protein binding to printed compounds – biochemical, small-molecule microarray, 635/667 nm fluorescence, primary screen (AID 1139). Particulars: fluorescence 635/667, higher = more signal.
Test [8] concerns wheat germ agglutinin (Triticum aestivum), Alexa647-labelled. Nature of the test: Alexa647-WGA lectin binding to printed small molecules – biochemical, small-molecule microarray, 635/667 nm fluorescence, artefact control for SMM control-protein annotation, profiling panel (AID 1140).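 Note: score merges 667 nm feature emission with signal to noise over triplicate slides.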 Particulars: WGA-A647 binding, 635 nm fluorescence, higher = more signal.
The target in test [9] is Luciferin 4-monooxygenase (Photinus pyralis) (UniProt P08659). The test can be described thus: inhibition of purified Photinus pyralis luciferase – biochemical, luminescence, purified enzyme, 2006 set, primary screen (AID 1141).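 Note: cell-free assay with purified firefly luciferase at 100 ng per well in PBS; test concentration not given here.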 Particulars: purified firefly luciferase, SteadyGlo luminescence, 30 min; higher = more signal, called active from +8 up or from −8 down.

Calls of active or inactive are those of the source.

Follistatin (Homo sapiens), sequence (P19883 whole entry, looked up): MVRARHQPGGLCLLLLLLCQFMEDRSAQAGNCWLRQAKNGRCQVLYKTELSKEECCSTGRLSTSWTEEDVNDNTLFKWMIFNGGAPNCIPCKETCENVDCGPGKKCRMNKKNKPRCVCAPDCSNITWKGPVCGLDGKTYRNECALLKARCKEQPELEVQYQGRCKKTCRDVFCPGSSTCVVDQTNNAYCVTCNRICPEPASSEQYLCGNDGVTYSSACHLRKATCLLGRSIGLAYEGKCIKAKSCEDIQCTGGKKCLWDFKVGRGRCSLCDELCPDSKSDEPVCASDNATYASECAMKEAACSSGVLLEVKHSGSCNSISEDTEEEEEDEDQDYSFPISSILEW
Fibroblast growth factor 2 (Homo sapiens), sequence (P09038 whole entry, looked up): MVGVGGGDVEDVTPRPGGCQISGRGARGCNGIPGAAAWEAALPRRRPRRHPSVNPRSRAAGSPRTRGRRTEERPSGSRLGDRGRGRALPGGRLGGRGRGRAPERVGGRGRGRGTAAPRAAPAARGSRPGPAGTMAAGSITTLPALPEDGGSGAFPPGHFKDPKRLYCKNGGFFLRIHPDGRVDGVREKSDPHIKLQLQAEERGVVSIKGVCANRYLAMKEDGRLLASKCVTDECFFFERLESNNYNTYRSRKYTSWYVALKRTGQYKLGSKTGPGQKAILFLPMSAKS
Focal adhesion kinase 1 (Homo sapiens), sequence (Q05397 whole entry, looked up): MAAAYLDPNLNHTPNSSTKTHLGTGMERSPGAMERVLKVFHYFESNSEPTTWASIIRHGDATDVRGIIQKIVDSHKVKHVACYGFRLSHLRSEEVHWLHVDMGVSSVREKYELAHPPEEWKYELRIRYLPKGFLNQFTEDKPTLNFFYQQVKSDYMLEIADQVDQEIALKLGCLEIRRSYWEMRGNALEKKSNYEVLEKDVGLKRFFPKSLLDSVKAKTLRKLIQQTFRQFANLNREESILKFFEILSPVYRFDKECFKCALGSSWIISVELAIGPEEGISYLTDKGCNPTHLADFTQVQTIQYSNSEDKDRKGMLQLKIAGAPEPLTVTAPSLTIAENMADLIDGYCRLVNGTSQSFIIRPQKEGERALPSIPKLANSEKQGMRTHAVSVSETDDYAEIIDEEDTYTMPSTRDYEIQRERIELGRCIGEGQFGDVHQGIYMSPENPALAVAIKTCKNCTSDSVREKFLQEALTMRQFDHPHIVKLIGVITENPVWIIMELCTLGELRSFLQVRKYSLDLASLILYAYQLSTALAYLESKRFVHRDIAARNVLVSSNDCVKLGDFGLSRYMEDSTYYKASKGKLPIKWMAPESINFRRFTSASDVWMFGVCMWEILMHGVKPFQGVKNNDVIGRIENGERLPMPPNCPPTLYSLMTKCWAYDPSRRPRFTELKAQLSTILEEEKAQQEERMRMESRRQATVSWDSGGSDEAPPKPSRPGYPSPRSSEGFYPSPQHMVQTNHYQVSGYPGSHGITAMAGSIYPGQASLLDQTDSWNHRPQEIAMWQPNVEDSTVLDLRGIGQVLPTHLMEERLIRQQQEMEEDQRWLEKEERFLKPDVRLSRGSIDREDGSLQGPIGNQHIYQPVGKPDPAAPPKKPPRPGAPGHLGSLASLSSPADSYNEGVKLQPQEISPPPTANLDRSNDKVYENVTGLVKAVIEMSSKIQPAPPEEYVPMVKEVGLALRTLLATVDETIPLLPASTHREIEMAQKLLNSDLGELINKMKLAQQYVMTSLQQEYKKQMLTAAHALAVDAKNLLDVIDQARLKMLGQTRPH
Luciferin 4-monooxygenase (Photinus pyralis), sequence (P08659 whole entry, looked up): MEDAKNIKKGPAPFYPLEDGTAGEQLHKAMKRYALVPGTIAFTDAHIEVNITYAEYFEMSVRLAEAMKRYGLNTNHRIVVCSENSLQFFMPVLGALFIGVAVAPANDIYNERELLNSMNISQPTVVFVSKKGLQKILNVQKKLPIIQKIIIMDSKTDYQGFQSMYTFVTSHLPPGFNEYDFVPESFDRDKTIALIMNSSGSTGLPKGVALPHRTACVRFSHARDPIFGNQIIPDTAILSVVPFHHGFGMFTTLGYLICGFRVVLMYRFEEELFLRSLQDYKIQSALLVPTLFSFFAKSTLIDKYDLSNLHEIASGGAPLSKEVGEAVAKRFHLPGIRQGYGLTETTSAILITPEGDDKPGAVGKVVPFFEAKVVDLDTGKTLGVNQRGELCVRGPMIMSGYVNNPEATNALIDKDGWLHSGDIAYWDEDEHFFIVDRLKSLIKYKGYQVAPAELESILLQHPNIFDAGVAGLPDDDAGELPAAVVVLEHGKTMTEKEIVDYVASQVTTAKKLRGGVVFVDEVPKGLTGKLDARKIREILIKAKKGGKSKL

Turning to `O=C1N(CCS(=O)(=O)c2ccccc2)c2ccccc2C[C@@]12COC(c1ccc(OCCCO)cc1)=N2`, the composite z-score in test [1] was determined as 2.83; in test [2], 1.25; in [3], 1.16; in test [4] it was 0.962; in test [5], 1.28; in [6] it was 0.87. For the same molecule, the composite z-score with Lefty1 worked out at 0.222; in test [8], 0.611. In addition, the z-score in [7] is -0.0718; in test [9] it was -1.63 (inactive).
`CCOC(=O)C[C@H]1[C@H](OC(=O)c2ccc(-c3ccccc3)cc2)[C@@H](NC(=O)c2ccc3ccccc3c2)c2cc(OCCCO)ccc2N1C(=O)Cc1ccc(OC)cc1`: the composite z-score in [1] was -0.034; in test [2], 0.401; in test [3], 0.463; in test [4], 0.536; in [5], -0.187; in [6] it was -0.0546. The composite z-score was -0.154 with Lefty1 and -0.006 in test [8]. Moreover, the z-score in test [7] was -0.0901; in [9], 1.13 (inactive).
As to `Cc1cc(C)c(C(O)C2C=CC3C(=O)N(c4ccccc4)C(=O)C3N2Nc2ccc(C#N)cc2)c(C)c1` (stereo not given), the composite z-score in [1] came to 1.21; in test [2], 1.23; in [3], 0.388; in test [4], 0.912; in [5], 0.509; in test [6], 0.312. Further, the composite z-score with Lefty1 was 0.302; in test [8], 1.03. Further, the values for the z-score in test [7] and in test [9] were -0.613 and -0.75 (inactive), respectively.
In the case of `O=C/C=C/c1ccc(Cl)cc1`, the composite z-score is -0.318 in test [1]; -1.36 in test [2]; -0.195 in test [3]; -0.991 in test [4]; -0.329 in test [5]; -0.236 in test [6]. Moreover, the composite z-score in the test on Lefty1 was -0.283; in test [8], -0.488. Moreover, the z-score is 2.19 in test [7] and -0.712 (inactive) in test [9].
On to `C=CC[C@@]1(C(=O)O)N=C(c2ccc(OCCCO)cc2)O[C@@H]1c1ccccc1N=[N+]=[N-]`, for which the composite z-score is 1.06 in test [1]; 0.811 in test [2]; 0.235 in test [3]; 0.987 in [4]; 1.1 in [5]; -0.168 in [6]. Besides, the values for the composite z-score (in the test on Lefty1; in test [8]) were -0.504 and 1.36, respectively. Further, the z-score was 0.117 in [7] and -12.9 (active) in test [9].
With `Cc1ccc([C@H]2[C@H](C(=O)O)[C@H](Sc3ccccc3)[C@@H](C(C)C)N2S(=O)(=O)c2ccc(C)cc2)cc1`, the composite z-score was 0.229 in test [1]; 1.19 in [2]; 0.344 in test [3]; 0.996 in test [4]; 0.744 in test [5]; -0.228 in [6]. Further, the composite z-score with Lefty1 came out at 0.127; in test [8] it was 0.798. For the same molecule, the z-score in test [7] was -1.31; in test [9], 0.426 (inactive).
As to `O=C1C2C=CC(C(O)c3ccc(B(O)O)cc3)N(Nc3ccccc3)C2C(=O)N1c1ccccc1` (stereo not given), the composite z-score in test [1] was 0.56; in test [2], -0.935; in [3], 1.44; in test [4] it was -0.0877; in [5], 0.0669; in test [6], -0.581. The composite z-score in the test on Lefty1 was -0.698; in test [8] it was -0.0504. Further, the z-score in test [7] is -1.4; in [9] it was -0.331 (inactive).
As for `COc1ccc(CCN2C(=O)[C@@]3(Cc4ccccc42)c2ccccc2C(=O)N(Cc2ccccc2Cl)[C@H]3c2ccc(CO)cc2)cc1`, the composite z-score in test [1] is -1.74; in [2], -1.3; in [3] it was -0.657; in test [4] it was -0.953; in [5] it was -1.1; in test [6], -0.157. In addition, the composite z-score in the test with Lefty1 was -1.17; in test [8], -0.0043. The figures for the z-score in test [7] and in test [9] were -0.599 and -0.822 (inactive), respectively.
On to `CN(C)C(=O)[C@@]1(CCC(=O)OC(C)(C)C)N=C(c2ccc(OCCCO)cc2)O[C@H]1c1ccccc1`, for which the composite z-score in test [1] was 3.44; in test [2], 1.11; in test [3] it was 0.384; in test [4], 0.65; in [5] it was 0.381; in [6] it was -0.309. The composite z-score was -0.943 in the test on Lefty1 and 0.798 in test [8]. For the same molecule, the figures for the z-score in [7] and in test [9] were -0.457 and -0.874 (inactive), respectively.
On to `O=C1c2ccccc2[C@@]2(Cc3ccccc3N(Cc3ccccc3)C2=O)[C@H](c2ccc(CO)cc2)N1C1CCCCC1`, for which the composite z-score in test [1] was 0.386; in [2] it was 0.174; in test [3], 0.117; in test [4] it was -0.0673; in [5], 1.02; in [6], 0.736. Moreover, the composite z-score was determined as 0.483 with Lefty1 and 0.0291 in [8]. Moreover, the values for the z-score in [7] and in test [9] were -0.191 and 0.378 (inactive), respectively.
With `C=C(C(=O)CC[C@H](OC(C)=O)c1ccc(OCCO)cc1)C(C)C`, the composite z-score in [1] was 0.772; in [2] it was -0.02; in test [3], -0.381; in test [4] it was 0.711; in test [5] it was 1.4; in test [6], 0.911. For the same molecule, the composite z-score in the test on Lefty1 amounted to 1.45; in test [8], 0.0674. Further, the figures for the z-score in test [7] and in test [9] were -0.217 and -0.503 (inactive), respectively.
As for `CC(C)CNC(=O)[C@@H]1c2ccccc2C(=O)N(Cc2cc(C(F)(F)F)cc(C(F)(F)F)c2)[C@H]1c1ccc(CO)cc1`, the composite z-score in test [1] is -0.137; in [2], -0.569; in test [3], 0.093; in test [4], -0.419; in test [5] it was -0.137; in test [6], -0.124. Moreover, the composite z-score with Lefty1 was -0.851; in test [8], 0.204. Further, the z-score was 0.157 in test [7] and -0.975 (inactive) in [9].
In the case of `COCCOC(=O)N1C(=O)[C@@]2(c3cc(C#CCC(C(=O)OC)C(=O)OC)ccc31)[C@H](c1ccccc1OCCO)N1[C@H](c3ccccc3)[C@H](c3ccccc3)OC(=O)[C@H]1[C@@H]2C(=O)N1CCc2cc(OC)c(OC)cc2C1`, the composite z-score in [1] is 0.89; in test [2], 1.19; in test [3] it was 1.33; in test [4], 0.938; in test [5] it was 1.41; in test [6], 1.49. Also, the composite z-score with Lefty1 worked out at 1.47; in [8] it was 0.784. For the same molecule, the z-score is -0.978 in test [7] and -0.882 (inactive) in test [9].
Regarding `COc1ccc([Si](C)(C)[C@H]2[C@H](CC(=O)N(CCO)Cc3ccccc3)O[C@@]3(C(=O)N(Cc4cccc(N5CCC5=O)c4)c4ccccc43)[C@@H]2C)cc1`, the composite z-score was 2.18 in test [1]; 1.03 in test [2]; 0.222 in test [3]; 0.279 in test [4]; 1.12 in test [5]; 1.68 in [6]. In addition, the composite z-score in the test on Lefty1 amounted to 1.33; in test [8] it was 0.767. The values for the z-score in [7] and in test [9] were -0.166 and 0.272 (inactive), respectively.
Regarding `C=CCOC(=O)[C@@H]1[C@H]2C(=O)O[C@H](c3ccccc3)[C@H](c3ccccc3)N2[C@H](c2ccc(OCCOC(=O)[C@@H]3C[C@@H]4C(=O)N[C@@H](Cc5ccccc5)C(=O)N4[C@@H]3c3cccc(OCCO)c3)cc2)[C@@]12C(=O)Nc1ccc(I)cc12`, the composite z-score in test [1] was found to be 0.351; in test [2] it was 0.675; in test [3], 0.184; in test [4], 0.199; in [5] it was 1.33; in [6], 1.55. Besides, the results for the composite z-score (in the test on Lefty1; in [8]) were 0.951 and 0.181, respectively. For the same molecule, the figures for the z-score in [7] and in test [9] were -0.917 and 0.152 (inactive), respectively.
